{
  "source": "PubChem BioAssay",
  "note": "Active and inactive are the calls of the source.",
  "data": [
    {"system": "not listed separately", "experiment": "S6 kinase pathway phospho-S6 level changes – cell-based, A549, cytoblot, luminescence, serum-stimulated, primary screen (AID 1158);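 further: serum-stimulated A549 lung adenocarcinoma cells; signal is phosphorylated S6 detected by cytoblot immunostaining with HRP secondary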", "conditions": "5 h, higher = more signal", "values": [
      {"smiles": "COC(=O)CC=C[C@@H](C)[C@@H](C=NO[C@@H](C)c1cc(-c2c(C)cc(C)cc2C)no1)OC", "z-score": 2.15},
      {"smiles": "C=C(/C(=C/C[C@@H](OC(=O)c1ccncc1)c1ccc(OCCO)cc1)c1cnc2ccccc2c1)C(C)C", "z-score": 0.13},
      {"smiles": "CC(=O)OC[C@H]1O[C@H](CC=NOC[C@@H](C)[C@H](OCc2ccccc2)C(C)C)C=C[C@@H]1OC(C)=O", "z-score": -0.0212}
    ]},
    {"biological_target": "NADPH oxidase 2 (Homo sapiens) (UniProt P04839)", "sequence (P04839 whole entry, looked up)": "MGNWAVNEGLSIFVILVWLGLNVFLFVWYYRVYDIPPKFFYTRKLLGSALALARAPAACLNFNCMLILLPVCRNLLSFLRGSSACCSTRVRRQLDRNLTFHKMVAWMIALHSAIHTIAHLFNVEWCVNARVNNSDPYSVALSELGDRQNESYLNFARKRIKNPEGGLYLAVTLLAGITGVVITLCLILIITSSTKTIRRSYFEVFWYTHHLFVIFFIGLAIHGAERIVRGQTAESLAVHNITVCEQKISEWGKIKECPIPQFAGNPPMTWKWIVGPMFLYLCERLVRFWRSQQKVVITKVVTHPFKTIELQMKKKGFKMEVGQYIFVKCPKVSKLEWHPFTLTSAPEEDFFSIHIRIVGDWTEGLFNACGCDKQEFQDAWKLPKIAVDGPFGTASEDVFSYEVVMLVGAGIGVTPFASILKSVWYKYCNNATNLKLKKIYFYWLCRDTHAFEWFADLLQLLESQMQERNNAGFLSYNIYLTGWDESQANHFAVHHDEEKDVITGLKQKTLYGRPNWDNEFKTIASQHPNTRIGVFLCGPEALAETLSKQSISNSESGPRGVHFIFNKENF", "experiment": "compounds shifting NOX2 Amplex Red fluorescence – cell-based, HEK293-NOX2, PMA-stimulated, NOX inhibitor project, primary screen (AID 1159); further: test concentration not given here", "conditions": "45 min, higher = more signal, called active from +8 up or from −8 down", "values": [
      {"smiles": "CC(C)c1ccc(NN2C(C(O)c3ccc4c(c3)OCO4)C=CC3C(=O)N(c4ccccc4)C(=O)C32)cc1", "note": "(stereo not given)", "z-score": "-0.488 (inactive)"},
      {"smiles": "C[C@@H]1CCC2C(=O)N(Cc3ccccc3)C[C@@H](O)CN2[C@H]1c1ccc(Br)cc1", "note": "(stereo not given in full)", "z-score": "0.615 (inactive)"},
      {"smiles": "O=C1[C@H]2[C@H]3[C@H](O)[C@H](O)CC(=NO[C@@H]4O[C@H](CO)[C@@H](O)[C@H](O)[C@H]4O)[C@H]3CC[C@H]2C(=O)N1Cc1ccc2c(c1)OCO2", "z-score": "-2.58 (inactive)"},
      {"smiles": "CC[C@@H](c1ccccc1)n1c(=O)n2n(c1=O)[C@H]1[C@H](O)[C@@H]3O[C@@H]3C(=NOCC=C(C)CCC=C(C)C)[C@H]1CC2", "z-score": "2.38 (inactive)"},
      {"smiles": "CC(C)(C)N1C(=O)[C@H]2[C@H]3[C@H](O)[C@H](O)CC(=NO[C@@H]4O[C@H](CO)[C@@H](O)[C@H](O)[C@H]4O)[C@@H]3CC[C@H]2C1=O", "z-score": "1.01 (inactive)"},
      {"smiles": "CC(C)(C)N1C(=O)[C@H]2[C@H]3[C@H](O)[C@H](O)CC(=NOCc4ccccc4)[C@@H]3CC[C@H]2C1=O", "z-score": "-1.57 (inactive)"},
      {"smiles": "COCCOC(=O)N1C(=O)[C@@]2(c3cc(C#CCNC(N)=O)ccc31)[C@H](c1ccccc1OCCO)N1[C@H](c3ccccc3)[C@H](c3ccccc3)OC(=O)[C@H]1[C@@H]2C(=O)N1CCN(c2ncccn2)CC1", "z-score": "1.63 (inactive)"}
    ]}
  ]
}
